# Measured values published in PubChem BioAssay.
# Where “and” joins values, the source holds several entries; their conditions need not be identical. Equal entries are not always repeated. Calls of active or inactive are those of the source.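 The calls were made as follows, unless noted: active = z-score of at least 1.8 in each of two replicates, scored against plate mean and spread of sample wells; inactive = the rest.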
# Columns and labels:
# [1] = P. berghei load reduction in hepatocytes – cell-based, HepG2, luciferase luminescence, HepG2 viability, primary screen (AID 624349; in the data active = parasite load remaining mostly below about 12%, no sharp cut-off; inactive = mostly above about 10%;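 also: 100% = mean of DMSO negative control wells on the same plate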); settings: P. berghei liver stage in HepG2, luciferase luminescence, concentration not given here; parasite load remaining: stronger effect = lower value; viability: measured here: HepG2 viability without parasites
# [2] = Wnt pathway potentiators raising nuclear beta-catenin – imaging, WNT3A-conditioned medium, mouse C2C12, NPC library, primary screen (AID 1117326; in the data active = nuclear beta-catenin stimulation mostly above about 4.2%, no sharp cut-off; inactive = mostly below about 10%); settings: stronger effect = higher value
# [3] = stimulators of insulin release from INS-1E, primary screen, cell-based, 5 mM glucose, NPC library (AID 1117329;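 active = compound raises insulin release from rat beta cells at 5 mM glucose, no numeric limit stated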); settings: rat INS-1E insulin secretion, at 10 µM, stronger effect = higher value
# [4] = growth inhibition of GSK3B-pretreated HCT116 cells – cell-based, CellTiter-Glo, 0.2 to 20 µM (AID 1117336;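 active = compounds lowering colon cancer cell viability after pretreatment blocking the GSK3B kinase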); settings: HCT116 viability after GSK3B inhibitor, at 20 µM, stronger effect = higher value
# [5] = inhibition of endothelial tube formation, primary screen, imaging, VEGF stimulated, CD31 staining, tube area, NPC library (AID 1117340;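 active = compound that reduces growth-factor-driven endothelial tube area in a mixed cell culture, no cutoff stated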); settings: VEGF-stimulated ADSC/ECFC co-culture, at 10 µM, stronger effect = higher value
# [6] = GLP1 release stimulators, primary, NCI-H716, NPC library (AID 1117341;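 active = compound raises GLP1 secretion from the human gut endocrine cells, with no numeric limit stated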); settings: NCI-H716 cells, at 10 µM, stronger effect = higher value
# [7] = HCT116 colon cancer cell growth inhibition, primary screen, CellTiter-Glo luminescence, NPC library (AID 1117342;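 active = compounds that lower survival of HCT116 colon cancer cells in the luminescence readout, no numeric limit stated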); settings: at 20 µM (top of the series)
# [8] = reduced SW480 viability measured with CellTiter-Glo, NPC library, primary (AID 1117343;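 active = compounds that lower viability of the colon cancer cells in the luminescence readout, with no numeric limit stated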); settings: CellTiter-Glo luminescence; at 20 µM (top of the series)
# [9] = NPC library primary testing for decreased DLD-1 cell viability via CellTiter-Glo (AID 1117346;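 active = compounds that lower survival of DLD-1 colon cancer cells in the luminescence readout, no cutoff given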); settings: DLD-1 viability, CellTiter-Glo luminescence; at 20 µM (top of the series)
# [10] = target: 6-phosphogluconate dehydrogenase, decarboxylating (Homo sapiens) (UniProt P52209); assay: inhibition of human phosphogluconate dehydrogenase – biochemical, recombinant enzyme, NADPH absorbance, primary screen (AID 1159550;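 active = at least 20% inhibition of 6-phosphogluconate dehydrogenase activity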); settings: recombinant 6PGD, NADPH absorbance 341 nm; at 10 µM; stronger effect = higher value
# Sequence of 6-phosphogluconate dehydrogenase, decarboxylating (Homo sapiens) (P52209 whole entry, looked up): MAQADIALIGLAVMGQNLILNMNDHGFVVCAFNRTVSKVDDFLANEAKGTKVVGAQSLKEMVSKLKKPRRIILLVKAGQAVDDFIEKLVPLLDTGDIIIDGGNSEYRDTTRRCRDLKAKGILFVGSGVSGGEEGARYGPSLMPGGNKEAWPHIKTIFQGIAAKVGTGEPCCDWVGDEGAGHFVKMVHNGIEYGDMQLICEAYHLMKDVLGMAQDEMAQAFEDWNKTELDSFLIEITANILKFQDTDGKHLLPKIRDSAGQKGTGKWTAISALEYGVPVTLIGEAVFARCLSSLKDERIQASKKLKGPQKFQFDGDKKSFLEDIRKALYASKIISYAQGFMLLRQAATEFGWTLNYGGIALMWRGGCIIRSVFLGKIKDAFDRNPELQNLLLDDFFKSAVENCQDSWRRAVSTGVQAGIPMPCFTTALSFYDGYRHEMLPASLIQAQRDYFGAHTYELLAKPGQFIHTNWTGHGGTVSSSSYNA
# [11] = EMT-state selective cytotoxicity in co-culture – imaging, PC-3E GFP, TEM4-18 mCherry, primary screen (AID 1345086;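 active = compounds killing one labelled cell type while sparing the other, by normalised counts and ratio limits, not self-fluorescent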;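 as to all read-outs here: cells exposed to compound for 72 h before imaging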;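 as to red/green cell ratio (normalised): normalised mesenchymal count divided by normalised epithelial count so high means epithelial killing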); settings: PC-3E GFP / TEM4-18 mCherry co-culture, imaging cell counts, at 1 µM; for red/green cell ratio (normalised): actives lie on both sides
# [12] = tested on: Aerobactin synthetase IucA (Klebsiella pneumoniae hvKP1); assay: IucA enzyme inhibition, primary screen, biochemical, Spectrum library (AID 1346200; call rule not given here;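 also: 100% = wells without compound and 0% = wells lacking enzyme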); settings: malachite green pyrophosphate, A620, at 8 µM, stronger effect = lower value
# [13] = viability loss with induced miR-34 in A549 – imaging, A549 dox-inducible miR-34, nuclei and caspase counts, primary screen (AID 1347080;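 active = compounds whose cell count with miR-34 switched on is under 0.7 times the count with it off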); settings: A549 miR-34 inducible, Hoechst nuclei count, 48 h
# [14] = MELAS cybrid and Rieske KO viability enhancers – cell-based, MELAS cybrids, Rieske KO mouse fibroblasts, CellTiter-Glo, primary screen (AID 1508586;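 active = mean z-score across replicates of 1.96 or higher in either the MELAS or the Rieske mutant cell line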;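 also: z relative to plate mean and SD of compound and empty wells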); settings: low glucose
# [15] = target: NAD(+) hydrolase SARM1 (Homo sapiens) (UniProt Q6SZW1); assay: blocking NAD cleavage by SARM1 SAM-TIR – cell lysate, NAD-Glo luminescence (AID 1508614;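 active = compound whose remaining NAD level is above about 45 nM, limit read from the data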;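 also: higher remaining NAD means stronger inhibition of SARM1 NADase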); settings: SAM-TIR HEK293T lysate NADase, at 1 µM, stronger effect = higher value
# Sequence of NAD(+) hydrolase SARM1 (Homo sapiens) (Q6SZW1 whole entry, looked up, the tested form may be a part): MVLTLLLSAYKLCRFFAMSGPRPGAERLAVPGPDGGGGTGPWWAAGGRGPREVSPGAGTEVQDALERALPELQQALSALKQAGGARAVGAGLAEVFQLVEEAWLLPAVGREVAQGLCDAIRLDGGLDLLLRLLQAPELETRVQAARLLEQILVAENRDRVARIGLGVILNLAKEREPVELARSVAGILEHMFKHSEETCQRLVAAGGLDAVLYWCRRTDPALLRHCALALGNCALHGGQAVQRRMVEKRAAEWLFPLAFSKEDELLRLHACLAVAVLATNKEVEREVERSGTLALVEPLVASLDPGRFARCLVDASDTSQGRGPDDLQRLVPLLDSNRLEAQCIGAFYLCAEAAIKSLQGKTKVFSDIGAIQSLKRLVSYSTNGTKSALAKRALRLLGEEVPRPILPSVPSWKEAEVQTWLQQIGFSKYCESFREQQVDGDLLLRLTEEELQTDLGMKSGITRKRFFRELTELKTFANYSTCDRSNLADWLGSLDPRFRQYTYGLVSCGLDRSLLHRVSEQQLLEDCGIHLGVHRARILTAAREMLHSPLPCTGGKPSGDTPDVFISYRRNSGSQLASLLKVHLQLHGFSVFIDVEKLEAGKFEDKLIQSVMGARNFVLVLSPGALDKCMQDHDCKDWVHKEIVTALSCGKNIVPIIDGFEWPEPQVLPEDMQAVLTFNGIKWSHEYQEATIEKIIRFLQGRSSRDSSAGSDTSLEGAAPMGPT
# [16] = target: Mitogen-activated protein kinase 7 (Homo sapiens) (UniProt Q13164); assay: Gal4-ERK5 driven luciferase induction – cell-based, HTS, primary screen (AID 1508626;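 active = luciferase signal above three times the same-plate solvent-only control wells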;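 also: luciferase driven by Gal4-ERK5 fusion binding five Gal4 sites before minimal TATA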); settings: HeLa Gal4-ERK5 transactivation, 18 h, at 5 µM, stronger effect = higher value
# Sequence of Mitogen-activated protein kinase 7 (Homo sapiens) (Q13164 whole entry, looked up, the tested form may be a part): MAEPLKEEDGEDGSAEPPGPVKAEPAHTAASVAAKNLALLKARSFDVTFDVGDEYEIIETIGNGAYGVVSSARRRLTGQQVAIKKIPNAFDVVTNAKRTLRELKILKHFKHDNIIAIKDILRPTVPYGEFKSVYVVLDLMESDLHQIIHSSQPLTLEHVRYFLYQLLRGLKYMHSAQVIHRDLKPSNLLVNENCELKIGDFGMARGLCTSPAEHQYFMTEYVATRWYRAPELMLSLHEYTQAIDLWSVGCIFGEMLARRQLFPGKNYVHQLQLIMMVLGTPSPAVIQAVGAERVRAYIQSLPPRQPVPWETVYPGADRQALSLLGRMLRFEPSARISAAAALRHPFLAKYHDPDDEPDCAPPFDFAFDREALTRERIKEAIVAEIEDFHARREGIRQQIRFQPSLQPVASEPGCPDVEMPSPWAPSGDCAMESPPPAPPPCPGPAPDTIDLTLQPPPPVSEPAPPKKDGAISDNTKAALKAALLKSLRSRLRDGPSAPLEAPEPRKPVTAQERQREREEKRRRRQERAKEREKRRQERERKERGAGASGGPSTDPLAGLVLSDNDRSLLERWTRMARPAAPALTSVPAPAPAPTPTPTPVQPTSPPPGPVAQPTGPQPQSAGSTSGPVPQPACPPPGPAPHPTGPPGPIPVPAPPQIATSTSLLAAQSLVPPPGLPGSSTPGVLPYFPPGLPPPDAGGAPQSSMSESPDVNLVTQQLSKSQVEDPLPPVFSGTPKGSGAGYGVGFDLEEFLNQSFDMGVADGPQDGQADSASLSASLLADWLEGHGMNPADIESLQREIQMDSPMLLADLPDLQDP
# [17] = galactose survival enhancers in mitochondrial complex I cybrids – cell-based, galactose medium, ATP luminescence, primary screen (AID 1645843); settings: complex I mutant cybrid cells, 72 h, stronger effect = higher value;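 also: positive z means more ATP and so rescue of galactose-driven cybrid death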
# [18] = yeast 75Q aggregation reduction – 75Q-TubU reporter (AID 1593); settings: Yeast 75Q polyglutamine aggregation reporter
# [19] = blockers of cytochrome c efflux from mitochondria – biochemical, purified mitochondria (AID 1603); settings: stronger effect = lower value;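 also: mouse liver mitochondria challenged with calcium chloride; signal normalized to the plate average as 100%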
# [20] = polyglutamine aggregate formation blockers (AID 1604); settings: polyglutamine-induced protein aggregation inhibition assay; stronger effect = higher value; tested at 2.5 µM
# [21] = measured here: epithelial PC-3E GFP cell survival
# [22] = measured here: mesenchymal TEM4-18 mCherry cell survival
# [23] = measured here: relative caspase fold change +Dox/-Dox
# [24] = measured here: total cells with miR-34 induction, stronger effect = lower value
# [25] = measured here: total cells without miR-34 induction
# [26] = MELAS cybrid survival, CellTiter-Glo 48 h, stronger effect = higher value
# [27] = Rieske KO mouse fibroblast survival, CellTiter-Glo 72 h
smiles,measurement,setting,value
CCC1(C2=NCCN2)Cc2ccccc2O1 (stereo not given),parasite load remaining,[1],40% (inactive)
same,viability,[1],95.5%
same,nuclear beta-catenin stimulation,[2]; at 10 µM,1.3% (inactive)
same,nuclear beta-catenin stimulation,"[2]; stimulation, at 2 µM",-0.1%
same,insulin secretion stimulation,[3],3% (inactive)
same,viability decrease,[4],-18.3% (inactive)
same,tube area decrease,[5],6.6% (inactive)
same,GLP1 secretion stimulation,[6],2.2% (inactive)
same,inhibition of viability,[7],3.97% (inactive)
same,viability decrease (inhibition),[8],3% (inactive)
same,viability decrease (inhibition),[9],0.7% (inactive)
same,inhibition,[10],2.64% (inactive)
same,red/green cell ratio (normalised),"[11]; counts scaled to control wells, 1 = unselective",0.88 (inactive)
same,normalised cell number,[11]; [21],1.21
same,normalised cell number,[11]; [22],1.07
same,activity remaining,[12],92.2% (inactive)
same,fold change,[13]; stronger effect = lower value,0.923 (inactive) and 0.953 (inactive) and 0.905 (inactive)
same,fold change,[13]; [23],1.9 and 0.731 and 1.02
same,cell count,[13]; [24],9860 and 8980 and 10100
same,cell count,[13]; [25],10700 and 9420 and 11200
same,z-score,[14]; [26],-0.478 (inactive)
same,z-score,[14]; [27],-0.349
same,remaining NAD,[15],10 nM (inactive)
same,luciferase signal,[16],140 AU (inactive)
same,z-score,[17],0.21 (inactive) and 0.18 (inactive) and 0.695 (inactive)
Clc1ccc(COC(Cn2ccnc2)c2ccc(Cl)cc2Cl)cc1 (stereo not given),score,[18],0.26
same,cytochrome c release ratio,[19],0.38
same,inhibition of aggregation,[20],43.9%
same,nuclear beta-catenin stimulation,[2]; at 10 µM,3.6% (inactive)
same,nuclear beta-catenin stimulation,"[2]; stimulation, at 2 µM",4.8%
same,insulin secretion stimulation,[3],2.8% (inactive)
same,viability decrease,[4],101% (active)
same,tube area decrease,[5],108% (active)
same,GLP1 secretion stimulation,[6],23.9% (active)
same,inhibition of viability,[7],102% (active)
same,viability decrease (inhibition),[8],123% (active)
same,viability decrease (inhibition),[9],103% (active)
same,inhibition,[10],-10.8% (inactive)
same,red/green cell ratio (normalised),[11],1.13 (inactive)
same,normalised cell number,[11]; [21],0.92
same,normalised cell number,[11]; [22],1.04
same,activity remaining,[12],123% (inactive)
same,z-score,[14]; [26],-0.276 (inactive) and 1.78 (inactive)
same,z-score,[14]; [27],0.45 and 0.962
same,remaining NAD,[15],10 nM (inactive)
same,luciferase signal,[16],60 AU (inactive)
same,z-score,[17],-1.53 (inactive)
CCCC(C)(COC(N)=O)COC(=O)NC(C)C (stereo not given),score,[18],1.44
same,cytochrome c release ratio,[19],0.68
same,inhibition of aggregation,[20],85.8%
same,nuclear beta-catenin stimulation,[2]; at 10 µM,0.1% (inactive)
same,nuclear beta-catenin stimulation,"[2]; stimulation, at 2 µM",-0.6%
same,insulin secretion stimulation,[3],3.4% (inactive)
same,viability decrease,[4],-38.7% (inactive)
same,tube area decrease,[5],14.3% (inactive)
same,GLP1 secretion stimulation,[6],-1.3% (inactive)
same,inhibition of viability,[7],-14.1% (inactive)
same,viability decrease (inhibition),[8],-5.3% (inactive)
same,viability decrease (inhibition),[9],-12.4% (inactive)
same,inhibition,[10],-0.85% (inactive)
same,red/green cell ratio (normalised),[11],1.05 (inactive)
same,normalised cell number,[11]; [21],1.17
same,normalised cell number,[11]; [22],1.23
same,activity remaining,[12],115% (inactive)
same,fold change,[13]; stronger effect = lower value,0.952 (inactive) and 0.896 (inactive) and 0.902 (inactive)
same,fold change,[13]; [23],1.07 and 1.02 and 3.4
same,cell count,[13]; [24],10700 and 9140 and 11300
same,cell count,[13]; [25],11200 and 10200 and 12600
same,z-score,[14]; [26],0.305 (inactive)
same,z-score,[14]; [27],0.223
same,remaining NAD,[15],10 nM (inactive)
same,luciferase signal,[16],40 AU (inactive)
same,z-score,[17],1.27 (inactive)
CN1C(=O)CCS(=O)(=O)C1c1ccc(Cl)cc1 (stereo not given),score,[18],0.89
same,cytochrome c release ratio,[19],0.72
same,inhibition of aggregation,[20],72.7%
same,parasite load remaining,[1],65% (inactive) and 73.4% (inactive)
same,viability,[1],112% and 75.6%
same,nuclear beta-catenin stimulation,[2]; at 10 µM,0.2% (inactive)
same,nuclear beta-catenin stimulation,"[2]; stimulation, at 2 µM",3.4%
same,insulin secretion stimulation,[3],0.4% (inactive)
same,viability decrease,[4],-22.1% (inactive)
same,tube area decrease,[5],3.9% (inactive)
same,GLP1 secretion stimulation,[6],3.4% (inactive)
same,inhibition of viability,[7],-1.4% (inactive)
same,viability decrease (inhibition),[8],2.8% (inactive)
same,viability decrease (inhibition),[9],-11.9% (inactive)
same,inhibition,[10],-16% (inactive)
same,red/green cell ratio (normalised),[11],1.12 (inactive)
same,normalised cell number,[11]; [21],0.96
same,normalised cell number,[11]; [22],1.07
same,activity remaining,[12],123% (inactive)
same,z-score,[14]; [26],-0.135 (inactive) and 0.131 (inactive)
same,z-score,[14]; [27],0.8 and -0.00931
same,remaining NAD,[15],10 nM (inactive)
same,z-score,[17],0.35 (inactive) and 0.81 (inactive)
Oc1ccc2[nH]cc(CCCCN3CC=C(c4ccccc4)CC3)c2c1,nuclear beta-catenin stimulation,[2]; at 10 µM,12.1% (inactive)
same,nuclear beta-catenin stimulation,"[2]; stimulation, at 2 µM",4%
same,insulin secretion stimulation,[3],1.8% (inactive)
same,viability decrease,[4],81.3% (active)
same,tube area decrease,[5],76.6% (active)
same,GLP1 secretion stimulation,[6],5.1% (inactive)
same,inhibition of viability,[7],85% (active)
same,viability decrease (inhibition),[8],102% (active)
same,viability decrease (inhibition),[9],81.4% (active)
S=C(SSC(=S)N1CCCCC1)N1CCCCC1,nuclear beta-catenin stimulation,[2]; at 10 µM,1.8% (inactive)
same,nuclear beta-catenin stimulation,"[2]; stimulation, at 2 µM",0.4%
same,insulin secretion stimulation,[3],-2.6% (inactive)
same,viability decrease,[4],-2.9% (inactive)
same,tube area decrease,[5],8.9% (inactive)
same,GLP1 secretion stimulation,[6],-2.3% (inactive)
same,inhibition of viability,[7],-14.8% (inactive)
same,viability decrease (inhibition),[8],13.2% (inactive)
same,viability decrease (inhibition),[9],-3.5% (inactive)
NCC(O)c1ccc(O)cc1 (stereo not given),score,[18],1.11
same,cytochrome c release ratio,[19],0.99
same,inhibition of aggregation,[20],55.6%
same,parasite load remaining,[1],79.5% (inactive) and 84.6% (inactive)
same,viability,[1],96% and 67.9%
same,nuclear beta-catenin stimulation,[2]; at 10 µM,-0.4% (inactive)
same,nuclear beta-catenin stimulation,"[2]; stimulation, at 2 µM",0.8%
same,insulin secretion stimulation,[3],-2.1% (inactive)
same,viability decrease,[4],-4.35% (inactive)
same,tube area decrease,[5],-17.5% (inactive)
same,GLP1 secretion stimulation,[6],1.6% (inactive)
same,inhibition of viability,[7],-5% (inactive)
same,viability decrease (inhibition),[8],18.2% (inactive)
same,viability decrease (inhibition),[9],1.65% (inactive)
same,inhibition,[10],8.94% (inactive)
same,red/green cell ratio (normalised),[11],1 (inactive)
same,normalised cell number,[11]; [21],0.98
same,normalised cell number,[11]; [22],0.97
same,activity remaining,[12],125% (inactive)
same,z-score,[14]; [26],-0.301 (inactive) and 0.485 (inactive)
same,z-score,[14]; [27],-0.195 and -0.00807
same,remaining NAD,[15],10 nM (inactive)
same,luciferase signal,[16],80 AU (inactive)
same,z-score,[17],0.63 (inactive) and -0.045 (inactive)
O=c1[nH]c2ccccc2n1C1CCN(CCCC(c2ccc(F)cc2)c2ccc(F)cc2)CC1,score,[18],1.1
same,cytochrome c release ratio,[19],1.41
same,inhibition of aggregation,[20],38.1%
same,nuclear beta-catenin stimulation,[2]; at 10 µM,7.8% (inactive)
same,nuclear beta-catenin stimulation,"[2]; stimulation, at 2 µM",0.2%
same,insulin secretion stimulation,[3],0.4% (inactive)
same,viability decrease,[4],98.9% (active)
same,tube area decrease,[5],108% (active)
same,GLP1 secretion stimulation,[6],-4.5% (inactive)
same,inhibition of viability,[7],99.6% (active)
same,viability decrease (inhibition),[8],102% (active)
same,viability decrease (inhibition),[9],99.3% (active)
same,inhibition,[10],13.7% (inactive)
same,red/green cell ratio (normalised),[11],0.96 (inactive)
same,normalised cell number,[11]; [21],1.24
same,normalised cell number,[11]; [22],1.19
same,activity remaining,[12],128% (inactive)
same,z-score,[14]; [26],0.83 (inactive) and 0.29 (inactive)
same,z-score,[14]; [27],0.702 and -0.0813
same,remaining NAD,[15],10 nM (inactive)
same,luciferase signal,[16],68 AU (inactive)
same,z-score,[17],-1.29 (inactive) and -1.18 (inactive) and -2 (inactive)
